In PubChem BioAssay AID1566 (Sanford-Burnham Center for Chemical Genomics, 2009):
Hit rate of the full screen: of about 290,000 compounds, about 1,800 (0.62%) were called active. Rule as the data show it: active = inhibition above about 50%; inactive = the rest. The entries come from a sample that favours actives as a whole.

test: inhibition of NOD2-driven NF-kB reporter – cell-based, luminescence, uHTS, HEK293 (AID 1566); details: HEK293 NOD2/NF-kB luciferase reporter, at 4 µM, stronger effect = higher value

inhibition, inactive:
Cc1ccc(S(=O)(=O)Nc2ccc(N3CCOCC3)cc2)cc1 0.3%
COc1ccc(-c2noc(CN3CCOCC3)n2)cc1OC -8.7%
CCCCCCn1ccc(=N)cc1 40.3%
CC(=O)c1cn(CC(=O)Nc2ccccc2F)c2ccccc12 30.8%
C=CCn1c(SCC(=O)Nc2ccc(-c3nc4ccc(C)cc4s3)cc2)nnc1-c1ccccc1 -69.8%
C=CCc1ccccc1OCC(=O)O -5.4%
COC(=O)c1ccc(NC(=O)c2ccccc2NS(C)(=O)=O)cc1 6.5%
Cc1ccc2nc(NC(=O)COC(=O)c3ccccn3)sc2c1 -25.5%
COC(=O)c1sc(N2C(=O)C(O)=C(C(=O)c3ccc(C)o3)C2c2ccco2)nc1C (stereo not drawn) 39.6%
Cn1c(=O)[nH]c(=O)c2c1nc(NCc1ccccc1)n2Cc1ccc(F)cc1 16%
CCOC(=O)c1sc2cccc(Cl)c2c1N 10.6%
COc1ccccc1NC(=O)c1cc2n(n1)C(C(F)(F)F)CC(c1ccc3c(c1)OCO3)N2 (stereo not drawn) 35.9%
O=C(Nc1ccccc1)c1c(F)cccc1F -8%
Cc1cc(C(=O)COc2ccc3ccc(=O)oc3c2)c(C)n1Cc1cccs1 -4.5%
CN1CCN(C(=O)C2CC(=O)N(c3ccc(Cl)cc3)C2)CC1 (stereo not drawn) -8.8%
CCC(C(=O)NC1CCCC1)N(C(=O)Cn1nnc(-c2ccc(C)o2)n1)c1cccc(O)c1 (stereo not drawn) 8.2%
N#CC(c1ccc(Cl)cc1)c1ccc2c(C(F)(F)F)cc(C(F)(F)F)nc2n1 (stereo not drawn) 44.4%
C=C(C)C(=O)Oc1ccc(N2C(=O)[C@@H]3C4C=CC(C4)[C@@H]3C2=O)cc1 -1.5%
CCN(CC)C(=O)c1ccc2c(=O)n(Cc3ccc4c(c3)OCO4)c(=S)[nH]c2c1 10.2%
COC(=O)CNc1nc(C2CC2)nc2c1nnn2Cc1ccccc1Cl 7.3%
Cc1cccc(-c2cc3c(N=O)c4ccccc4c-3n[nH]2)c1 -162%
CC(Sc1nnc(N)s1)C(=O)Nc1nccs1 (stereo not drawn) -1.1%
COc1cccc(/C=N/Nc2ccc([N+](=O)[O-])cc2)c1O -64%
c1ccc2c(c1)SCc1nnc(-c3ccncc3)n1-2 5.9%
Cc1ccccc1NC(=O)C(C)Sc1nnc(-c2ccncc2)n1CC1CCCO1 (stereo not drawn) -16.6%
CCN1CCN(Cc2ccc(NC(=O)c3cc(NC(=O)C(=O)c4c[nH]c5ccccc45)cc(OC)c3)cc2C(F)(F)F)CC1 5.4%
CCn1c(SCC(=O)N2CCc3ccccc3C2)nc2sc(C)c(C)c2c1=O 17.7%
Cc1ccc(CSC2=NCCN2C(=O)c2ccc(S(=O)(=O)N(C)C)cc2)cc1 -5%
COc1ccc(CNCCNC(=O)c2nonc2N)cc1OC 11.4%
CCN(CC)C(=O)C1CCN(S(=O)(=O)c2ccc3c(c2)CCCN3C(=O)C2CCC2)CC1 23.6%
Cc1cc(C(=O)OCC(=O)Nc2cc(S(=O)(=O)N(C)C)ccc2Cl)c2ccccc2n1 10.5%
Nc1cc(S(=O)(=O)N2CCCCC2)ccc1N1CCOCC1 9.9%
O=C1NN=C(c2ccccc2)CC1c1c[nH]c2ccccc12 (stereo not drawn) -14%
Cc1cccc(NS(=O)(=O)c2ccc(NC(=O)N3CCCCC3)cc2)c1 33.7%
Cc1cc(Br)c(S(=O)(=O)NCc2ccncc2)cc1C 48.6%
COc1ccccc1OCc1nnc(SCC(=O)N2CCCCC2)o1 -9.8%
CC(=O)c1cccc(NCC(=O)c2ccc(C)c([N+](=O)[O-])c2)c1 15.7%
Cc1cc(C)cc(-n2ncc3c2CCCC3NC(=O)C2(C(N)=O)CC2)c1 (stereo not drawn) 7.2%
COc1ccc(OCC(=O)Nc2cccc(NC(=O)c3ccco3)c2)cc1 1.8%
CCCCCc1ccc(-c2ccc(/C=C/C(=O)O)cc2)nc1 -82.7%
CC1Sc2ccc(S(=O)(=O)N3CCC(C(=O)Nc4cccc(Cl)c4)CC3)cc2NC1=O (stereo not drawn) 14.4%
CCCCn1c(SCC(=O)N2CCC(C)CC2)nc2ccsc2c1=O -2.9%
Cc1ccccc1S(=O)(=O)Cc1ccc(C(=O)N2CCN(c3ccccc3F)CC2)o1 10.3%
CCOC(=O)/C(C#N)=C1/SC(CC)C(=O)N1c1ccc(Br)cc1 (stereo not drawn) -8.1%
CCOC(=O)c1c(C)[nH]c(C)c1C(=O)CSc1nc2ccccc2c(=O)n1-c1ccc(F)cc1 -3.4%
OCCCCCNc1ncnc2ccccc12 40.1%
O=C(CCS(=O)(=O)c1ccccc1)N1CCN(c2cccc(C(F)(F)F)c2)CC1 11.5%
Cc1cccc(NC(=O)CSc2ncnc3sc(C)c(C)c23)n1 36.5%
CNC(=O)CSc1nc2[nH]ncc2c(=O)[nH]1 10.9%
OCCN1CCN(CC(O)COc2ccc(C34CC5CC(CC(C5)C3)C4)cc2)CC1 (stereo not drawn) 6%
COc1ccccc1C(=O)Nc1ccc(C(=O)c2ccccc2)cc1 4.1%
COc1ccc(CC(=O)Nc2ccc3c(c2)CCC3)cc1 13.2%
COCCn1c(Cc2cccn2C)nnc1SCC(=O)NCc1ccc2c(c1)OCO2 5.3%
Cc1cc(NC(=O)CSc2ncnc3ccccc23)no1 20%
CC(C)NC(=O)NC(=O)COC(=O)C1(C)CC1(Cl)Cl (stereo not drawn) -8.2%
CC(=O)C1=C(O)C(=O)N(c2nccs2)C1c1ccccc1 (stereo not drawn) -1.4%
COc1ccc(-c2nnc3sc(C4CCCCC4)nn23)cc1OC 13.6%
O=C(CCC(=O)Nc1ccc(Cl)cc1Cl)N/N=C/c1ccc([N+](=O)[O-])o1 33.1%
Cc1cc(C=C2C(=O)c3ccccc3C2=O)c(C)n1-c1ccccc1 5.9%
CCN(CCCNC(=O)C1CCN(S(=O)(=O)N2CCC3(CC2)OCCO3)CC1)c1ccccc1 5.4%
COc1cc(NS(=O)(=O)c2ccc(N/C=C(\C=O)c3nc4ccccc4o3)cc2)nc(OC)n1 11%
CCCCN1C(C)=CC(=C2C(=O)c3ccccc3C2=O)C=C1C -61.1%
COc1ccc(NC(=O)c2ccc3c(c2)C(=O)N(Cc2cccnc2)C3=O)c(OC)c1 -3.5%
C=CCn1c(C)cc(C(=O)COc2ccc(S(=O)(=O)N3CCCC3)cc2[N+](=O)[O-])c1C -1.6%
Cc1ccc(-c2nc(CS(=O)CC(=O)NCCCN3CCN(Cc4ccccc4)CC3)c(C)o2)cc1 (stereo not drawn) 28.9%
Cc1cc(/C=N/Nc2nc(N)ncc2[N+](=O)[O-])c(C)n1-c1cccc(C(F)(F)F)c1 -78.1%
OCC[C@@H]1C[C@H](O)[C@@H](O)[C@]2(Cc3ccccc3CCO2)O1 -4.1%
COc1ccc(-c2csc(/C(C#N)=C\c3ccc(OC)c([N+](=O)[O-])c3)n2)cc1 25.7%
O=C(c1ccc(S(=O)(=O)Cc2cc(F)ccc2F)c([N+](=O)[O-])c1)N1CCCC1 3.3%
COc1ccccc1C1=NC(c2ccc(F)cc2)N=C1C (stereo not drawn) -33.6%
O=C(Nc1ccc2c(c1)OCO2)c1cc(C2CC2)on1 -108%
COc1ccc(-c2nn(C)c(=O)c3ccccc23)cc1NC(=O)COc1ccccc1 31.2%
Cc1ccc(OCC(=O)c2cc(C)n(CC(F)(F)F)c2C)c([N+](=O)[O-])n1 23%
COc1sc(SC)cc1/C=N/NC(=O)c1ccncc1 12.3%
COc1cc(NC(=O)CCS(=O)(=O)c2ccc3c(c2)n(C)c(=O)c(=O)n3C)cc(OC)c1 -1.3%
Cc1oc(-c2ccccc2Cl)nc1CSc1nc2c(c(=O)[nH]1)CCC2 -2%
Cc1cccc(-n2ncc3c(N(C)Cc4ccccc4)ncnc32)c1 -120%
COc1ccc(CNC(=O)c2ccc3ccccc3n2)cc1 0.9%
N/C(=N\N=C/c1ccc(Br)cc1)N/N=C\c1ccc(Br)cc1 -5.9%
CCC(CC)c1nnc(NC(=O)C2CC(=O)N(C3CCCC3)C2)s1 (stereo not drawn) 8%
COc1cc(C(=O)Nc2scc(-c3ccccc3)c2C(=O)O)cc(OC)c1OC 13.6%
CCOC(=O)N1CCC(N2CCN(Cc3ccc(C)o3)C(CCO)C2)CC1 (stereo not drawn) 2.4%
O=C(c1ccc(Sc2cccc(Cl)c2)c([N+](=O)[O-])c1)N1CCN(c2ccccn2)CC1 9.4%

inhibition, active:
S=C(NCc1ccccc1)Nc1cccc2cnccc12 52.6%
O=c1cc(CSc2nc3ccccc3c(=O)[nH]2)c2ccc(O)cc2o1 70.3%
CC(C)CNC(=S)N1CCN(c2nc(-c3ccc(Cl)cc3)cs2)CC1 54.9%
O=S(=O)(Nc1cc(Sc2cccc3cccnc23)c(O)c2ccccc12)c1ccccc1 95.9%
Fc1ccc2[nH]c3c(NCc4ccccc4)ncnc3c2c1 62.7%
C(C#CCCCCCCCCC[n+]1ccccc1)#CCCCCCCCCC[n+]1ccccc1 68%
Oc1ccc2ccccc2c1/C=N/Nc1nnc(-c2ncc[nH]2)c2ccccc12 66.3%
Cc1ccc(C(=O)c2cnc3ccccc3c2-c2ccccc2)cc1 50.7%
CCN(CC)c1ccc2cc(NC(=O)CCC(=O)O)c(=O)oc2c1 57.1%
CC(C)(C)NS(=O)(=O)CC12CCC(CC1=O)C2(C)C (stereo not drawn) 50.9%
